Values joined by “and” are separate entries in the source; they are usually repeats but may differ in a detail not shown here. Equal entries are not always repeated. Active and inactive are the calls of the source. Unless noted, the rule behind the calls is not given here.

These results are taken from PubChem BioAssay.

Experiment [1] is described as follows: circadian clock period modulators, cell-based, LOPAC library, luminescence reporter (AID 2774).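 Note: values are relative to mean of DMSO wells on each plate.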 Conditions: circadian reporter cells, at 7 µM, actives lie on both sides.
The subject of experiment [2] is Hepatitis C virus NS3 helicase. Kind of experiment: HCV NS3 helicase inhibitors, primary screen, biochemical, fluorescence polarization, LOPAC1280 library (AID 687035; in the data active = inhibition above about 37%). The note with it: Purified HCV NS3 helicase, Cy5-dT15 ssDNA binding fluorescence polarization; stronger effect = higher value; concentration not given here.
A short description of experiment [3]: Cy5 fluorescence quenching or enhancement artefacts, artefact control for HCV NS3 helicase inhibitor project, biochemical, LOPAC1280 (AID 687037). The note with it: Cy5-DNA-NS3h complex fluorescence interference counterscreen.
Experiment [4] can be described thus: sensitizers of A549 cells to miR-34 induction, primary screen, imaging, A549 dox-inducible miR-34, nuclei and caspase counts (AID 1347080;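 active = compounds whose cell count with miR-34 switched on is under 0.7 times the count with it off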). The note with it: A549 miR-34 inducible, Hoechst nuclei count, 48 h.
Experiment [5] is described as follows: phospholipid biosynthesis inhibitors in animal cells, primary screen, cell-based, LOPAC library, screen 4 (AID 1347384). Conditions: phospholipid biosynthesis inhibition screen, at 10 µM.
Experiment [6] can be described thus: viability rescue of complex I mutant cybrids, primary screen, cell-based, galactose medium, ATP luminescence (AID 1645843;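 active = z-score of at least 1.8 in each of two replicates, scored against plate mean and spread of sample wells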;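 note: positive z means more ATP and so rescue of galactose-driven cybrid death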). Conditions: complex I mutant cybrid cells, 72 h, stronger effect = higher value.
A short description of experiment [7]: inhibitors of Cryptococcus chitosan production, flow cytometry, Cibacron Brilliant Red staining (AID 1347148).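 Note: compound exposure lasted three days at 37 degrees C.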 The note with it: Cryptococcus neoformans chitosan, stronger effect = lower value; at 10 µM unless noted.
Experiment [8] can be described thus: hESC survival regulators, cell-based (AID 493140).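 Note: cells exposed to compounds for four days before counting.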 Conditions: human embryonic stem cell survival screen; stronger effect = higher value.
Experiment [9] is described as follows: survival rescue of mitochondrial mutant cells in low glucose, primary screen, MELAS cybrids, Rieske KO mouse fibroblasts, CellTiter-Glo (AID 1508586;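 active = mean z-score across replicates of 1.96 or higher in either the MELAS or the Rieske mutant cell line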;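 note: z relative to plate mean and SD of compound and empty wells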).
The mark [10] stands for this setting: measured here: relative caspase fold change +Dox/-Dox.
The mark [11] stands for this setting: measured here: total cells with miR-34 induction, stronger effect = lower value.
The mark [12] stands for this setting: measured here: total cells without miR-34 induction.
The mark [13] stands for this setting: MELAS cybrid survival, CellTiter-Glo 48 h, stronger effect = higher value.
[14] abbreviates: Rieske KO mouse fibroblast survival, CellTiter-Glo 72 h.

Turning to `c1ccc2cc(CC3=NCCN3)ccc2c1`, the period change in experiment [1] is 0.04 h (inactive). Besides, the inhibition in experiment [2] is -3% (inactive). In addition, the fluorescence ratio (interference) in experiment [3] was 1 (inactive). In addition, the fold change in [4] (stronger effect = lower value) was 1.06 (inactive); in [4] (setting [10]), 1.69. The cell count came out at 11100 in [4] (setting [11]) and 10500 in [4] (setting [12]). Besides, the compound was classed as inactive in experiment [5]. Moreover, the z-score in experiment [6] is 0.28 (inactive).

Turning to `CCN1C[C@@]2(COC)C3[C@@H](OC)C4[C@@H]1C3([C@@H]1C[C@@]3(O)[C@H](OC(=O)c5ccccc5)[C@@H]1[C@]4(OC(C)=O)[C@@H](O)[C@@H]3OC)[C@H](OC)C[C@H]2O`, the inhibition in experiment [2] was -4% (inactive). In experiment [3], the fluorescence ratio (interference) is 1 (inactive). Also, the fold change in experiment [4] (stronger effect = lower value) was 1.01 (inactive); in [4] (setting [10]) it was 1.67. Also, the cell count in [4] (setting [11]) came out at 10600; in experiment [4] (setting [12]) it was 10500. The call in [5] was inactive. In addition, the z-score in experiment [6] is 0.075 (inactive).

Turning to `C[C@@H]1O[C@H](C[N+](C)(C)C)C[C@H]1O`, the period change in experiment [1] is -0.03 h (inactive). The inhibition in experiment [2] is -2% (inactive). In experiment [3], the fluorescence ratio (interference) was 1 (inactive). Besides, the fold change in experiment [4] (stronger effect = lower value) was 1.05 (inactive); in experiment [4] (setting [10]) it was 1.87. Further, the cell count is 10900 in experiment [4] (setting [11]) and 10400 in experiment [4] (setting [12]). Further, the outcome in experiment [5] was inactive. In addition, the z-score in experiment [6] is 0.675 (inactive).

Regarding `N[C@@]1(C(=O)O)CC[C@@H](C(=O)O)C1`, in experiment [1], the period change was -0.105 h (inactive). Besides, the inhibition in experiment [2] was -5% (inactive). Moreover, the fluorescence ratio (interference) in experiment [3] is 1 (inactive). Besides, the fold change in experiment [4] (stronger effect = lower value) is 1.04 (inactive); in experiment [4] (setting [10]) it was 2.1. Further, the cell count came to 10500 in experiment [4] (setting [11]) and 10000 in experiment [4] (setting [12]). Moreover, in experiment [5], the compound was classed as inactive. The z-score in experiment [6] was 0.225 (inactive).

Turning to `C[C@@H]1O[C@@H](O[C@H]2C[C@@H](O)[C@]3(CO)[C@@H]4C(CC[C@]3(O)C2)[C@@]2(O)CC[C@H](C3COC(=O)C3)[C@@]2(C)C[C@H]4O)[C@H](O)[C@H](O)[C@H]1O` (stereo partly specified), in experiment [1], the period change is -0.47 h (inactive). Further, the inhibition in experiment [2] is -1% (inactive). Moreover, the fluorescence ratio (interference) in [3] was 1 (inactive). For the same compound, the results for the fold change in experiment [4] (stronger effect = lower value) and in experiment [4] (setting [10]) were 0.861 (inactive) and 1.72, respectively. Further, the cell count in [4] (setting [11]) was found to be 370; in experiment [4] (setting [12]), 430. Also, the compound was classed as inactive in experiment [5]. In [6], the z-score is -0.995 (inactive).

Take `N#CC(C#N)=NNc1ccc(OC(F)(F)F)cc1`: the fold change in experiment [4] (stronger effect = lower value) was 1.05 (inactive); in [4] (setting [10]), 0.834. The cell count in [4] (setting [11]) amounted to 1180; in experiment [4] (setting [12]), 1130. Also, in experiment [7], the fold fluorescence is 9.07 [at 196.7 µM] (inactive).

For the compound `CN1CC[C@@]2(C)c3cc(OC(=O)Nc4ccccc4)ccc3N(C)[C@@H]12`, the inhibition in experiment [2] was -3% (inactive). Also, the fluorescence ratio (interference) in [3] is 1 (inactive). Moreover, the fold change in experiment [4] (stronger effect = lower value) is 0.963 (inactive); in [4] (setting [10]), 1.22. In addition, the cell count in experiment [4] (setting [11]) came to 10200; in experiment [4] (setting [12]) it was 10600. Moreover, the call in experiment [5] was inactive. Also, the z-score in [6] is -0.985 (inactive).

For `CO[C@@H]1C[C@@H](C[C@H]2CC[C@H](C)[C@H]([C@@H](C)C(=O)O)O2)O[C@]2(O[C@](C)([C@H]3CC[C@@](C)([C@@H]4O[C@@H]([C@H]5O[C@@](O)(CO)[C@H](C)C[C@@H]5C)C[C@@H]4C)O3)C[C@H]2C)[C@@H]1C`, the fold change in experiment [4] (stronger effect = lower value) was 0.993 (inactive); in experiment [4] (setting [10]) it was 1.75. Moreover, the cell count in [4] (setting [11]) amounted to 1790; in [4] (setting [12]), 1800. In experiment [7], the fold fluorescence is 5.68 [at 69 µM] (inactive).

As for `CCCCC[C@@H](/C=C/C=C\C/C=C\C/C=C\CCCC(=O)O)OO`, in experiment [8], the survival is 120 (inactive). The fold change in experiment [4] (stronger effect = lower value) is 0.973 (inactive); in experiment [4] (setting [10]), 0.92. The cell count in experiment [4] (setting [11]) was determined as 5790; in [4] (setting [12]) it was 5950. In addition, the fold fluorescence in experiment [7] is 5.13 [at 1 µM] (inactive).

`Oc1ccc2c3c1O[C@H]1c4[nH]c5ccccc5c4C[C@@]4(O)C(C2)N(CC2CC2)CCC314` (stereo partly specified): the period change in experiment [1] was 0.005 h (inactive). The inhibition in experiment [2] is -4% (inactive). For the same compound, the fluorescence ratio (interference) in experiment [3] is 1 (inactive). Besides, the fold change in experiment [4] (stronger effect = lower value) is 1.01 (inactive); in experiment [4] (setting [10]), 1.69. Also, the cell count came to 8190 in [4] (setting [11]) and 8080 in [4] (setting [12]). Moreover, the call in experiment [5] was inactive. The z-score in [6] is -0.835 (inactive).

As to `CCCCC/C=C\C/C=C\CCCCCCCC(=O)NCCO`, the survival in experiment [8] was 162 (inactive). Further, the fold change in experiment [4] (stronger effect = lower value) was 1.09 (inactive) and 1.06 (inactive); in [4] (setting [10]), 1.07 and 1.16. Besides, the cell count is 5710 and 5830 in experiment [4] (setting [11]); 5220 and 5490 in [4] (setting [12]). The fold fluorescence in experiment [7] was 4.78 (inactive).

For `CCCCC/C=C\C/C=C\C/C=C\C/C=C\CCCC(=O)NCCO`, the survival in experiment [8] was 114 (inactive). Moreover, the fold change was 0.996 (inactive) and 0.983 (inactive) in experiment [4] (stronger effect = lower value); 0.958 and 0.763 in experiment [4] (setting [10]). In addition, the cell count in experiment [4] (setting [11]) was 6110 and 5070; in experiment [4] (setting [12]) it was 6130 and 5160. Also, the fold fluorescence in experiment [7] is 5.85 (inactive).

For `C[C@]12Cc3cn4c(nc3C=C1CCC1C2CC[C@@]2(C)[C@H]1CC[C@@]2(O)C#N)nc1ccccc14` (stereo partly specified), in [1], the period change was 0.285 h (inactive). In addition, the inhibition in experiment [2] is 0% (inactive). In addition, the fluorescence ratio (interference) in [3] was 1 (inactive). The fold change in experiment [4] (stronger effect = lower value) is 1.02 (inactive); in experiment [4] (setting [10]), 0.934. The cell count in [4] (setting [11]) was found to be 1380; in experiment [4] (setting [12]), 1350. In addition, the result in [5] was inactive. Moreover, the z-score in [6] is -0.25 (inactive).

For the compound `CCNC(=O)[C@H]1O[C@@H](n2cnc3c(N)ncnc32)C(O)[C@H]1O` (stereo partly specified), in [1], the period change is -0.025 h (inactive). The inhibition in experiment [2] was 0% (inactive). The fluorescence ratio (interference) in experiment [3] was 1 (inactive). The values for the fold change in experiment [4] (stronger effect = lower value) and in experiment [4] (setting [10]) were 1.03 (inactive) and 1.36, respectively. Moreover, the cell count in experiment [4] (setting [11]) amounted to 9250; in experiment [4] (setting [12]), 8960. Besides, the compound was classed as inactive in experiment [5]. In addition, in [6], the z-score was 0.625 (inactive).

`CCCN1CCO[C@@H]2c3cc(O)ccc3OC[C@@H]21`: the fold change in experiment [4] (stronger effect = lower value, cell number ratio, induced over uninduced) was 0.947 (inactive); in [4] (setting [10]), 0.482. Also, the cell count in [4] (setting [11]) came to 8140; in experiment [4] (setting [12]), 8590. Also, the figures for the z-score in experiment [9] (setting [13]) and in experiment [9] (setting [14]) were 0.111 (inactive) and 0.146, respectively.

Turning to `CC(=O)Nc1ccc(Cc2ccc(NC(C)=O)cc2)cc1`, the fold change in [4] (stronger effect = lower value) is 0.888 (inactive); in [4] (setting [10]), 0.668. The cell count in [4] (setting [11]) was 8350; in experiment [4] (setting [12]), 9400. The z-score in experiment [9] (setting [13]) was -0.423 (inactive); in [9] (setting [14]), 0.257.

Turning to `Cc1sc2c(c1C)C(c1ccc(Cl)cc1)=NC(CC(=O)OC(C)(C)C)c1nnc(C)n1-2` (stereo unspecified), the results for the fold change in [4] (stronger effect = lower value) and in experiment [4] (setting [10]) were 0.954 (inactive) and 0.485, respectively. Also, the cell count was determined as 5260 in experiment [4] (setting [11]) and 5520 in experiment [4] (setting [12]). In addition, the z-score in [9] (setting [13]) was 0.154 (inactive); in experiment [9] (setting [14]) it was -3.85.

Regarding `C=C1C[C@@H]2[C@@H](CC[C@@]3(C)C(=O)CC[C@@H]23)[C@@]2(C)C=CC(=O)C=C12`, the fold change was 1.01 (inactive) in [4] (stronger effect = lower value) and 1.02 in [4] (setting [10]). The cell count in experiment [4] (setting [11]) worked out at 7640; in [4] (setting [12]), 7540. The z-score is -0.495 (inactive) in experiment [9] (setting [13]) and 0.156 in [9] (setting [14]).
